Measurements published in PMC7862700, “An all-to-all approach to the identification of sequence-specific readers for epigenetic DNA modifications on cytosine”.

Experiments:
Test in all cases: DAPPL (digital affinity profiling via proximity ligation, sequencing); 10 mM Tris-HCl pH 7.5, 50 mM NaCl, 1 mM DTT, 4% glycerol, room temperature, 30 min; GST-TFs on glutathione beads, 16-mer random dsDNA library, 0.1% formaldehyde crosslink after washing; high values mean tight binding
FEV = target: T1, FEV (Homo sapiens, UniProt Q99581 1-238); conditions: protein: recombinant; tags: N-terminal GST; dsDNA, one strand shown
T1 sequence: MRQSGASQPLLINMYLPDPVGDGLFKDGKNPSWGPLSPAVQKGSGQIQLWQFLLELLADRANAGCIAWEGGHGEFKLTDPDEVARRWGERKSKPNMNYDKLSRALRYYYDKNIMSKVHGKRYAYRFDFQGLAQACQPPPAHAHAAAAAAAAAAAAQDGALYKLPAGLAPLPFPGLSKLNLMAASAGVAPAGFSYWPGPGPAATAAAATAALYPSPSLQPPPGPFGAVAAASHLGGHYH
Method in brief: (§1)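 Yeast served to express human transcription factors as GST fusions, which were then captured on glutathione beads and labelled with DNA barcodes. Pooled with a tag-only sample, they were incubated with 200 nmole of a 16-mer random double-stranded DNA library for 30 min at room temperature in Tris/NaCl/DTT/glycerol buffer, washed, crosslinked with 0.1% formaldehyde, ligated by proximity, amplified by PCR and sequenced. Dividing each hexamer's read frequency for a factor by its frequency for the tag-only sample gives the binding signal.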

ETV5 = ETV5 (Homo sapiens, UniProt P41161 1-510); conditions: protein: recombinant; tags: N-terminal GST; dsDNA, one strand shown
ETV5, sequence (P41161 whole entry): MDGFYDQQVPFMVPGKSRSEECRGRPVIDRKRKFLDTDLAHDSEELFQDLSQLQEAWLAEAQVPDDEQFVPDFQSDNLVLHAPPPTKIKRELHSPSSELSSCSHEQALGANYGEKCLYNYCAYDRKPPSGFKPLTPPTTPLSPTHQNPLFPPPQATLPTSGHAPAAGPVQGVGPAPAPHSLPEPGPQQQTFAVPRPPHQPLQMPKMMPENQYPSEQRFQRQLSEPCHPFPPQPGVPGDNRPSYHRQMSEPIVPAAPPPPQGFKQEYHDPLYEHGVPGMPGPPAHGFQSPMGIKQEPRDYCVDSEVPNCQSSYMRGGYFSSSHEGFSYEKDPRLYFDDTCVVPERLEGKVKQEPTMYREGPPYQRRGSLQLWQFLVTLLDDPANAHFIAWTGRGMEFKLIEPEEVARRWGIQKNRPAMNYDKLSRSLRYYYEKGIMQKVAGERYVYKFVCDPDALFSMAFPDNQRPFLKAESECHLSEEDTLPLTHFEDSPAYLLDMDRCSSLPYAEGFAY
Method in brief: as §1

HSF1 = HSF1 (Homo sapiens, UniProt Q00613 1-529); conditions: protein: recombinant; tags: N-terminal GST; chain copies: 3; dsDNA, one strand shown
HSF1, sequence (Q00613 whole entry): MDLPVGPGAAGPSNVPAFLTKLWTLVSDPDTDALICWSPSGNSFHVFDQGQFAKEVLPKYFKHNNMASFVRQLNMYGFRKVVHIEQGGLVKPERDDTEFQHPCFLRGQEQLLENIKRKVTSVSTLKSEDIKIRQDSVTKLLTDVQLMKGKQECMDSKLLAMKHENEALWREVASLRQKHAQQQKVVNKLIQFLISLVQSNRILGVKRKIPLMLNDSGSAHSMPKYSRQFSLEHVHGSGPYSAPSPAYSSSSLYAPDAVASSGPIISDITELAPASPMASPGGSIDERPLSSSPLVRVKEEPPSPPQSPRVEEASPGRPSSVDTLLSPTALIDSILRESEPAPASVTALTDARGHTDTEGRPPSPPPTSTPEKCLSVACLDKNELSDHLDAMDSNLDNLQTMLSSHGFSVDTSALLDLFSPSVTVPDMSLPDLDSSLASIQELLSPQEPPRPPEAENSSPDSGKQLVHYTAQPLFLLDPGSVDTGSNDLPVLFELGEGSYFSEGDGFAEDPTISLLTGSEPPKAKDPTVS
Method in brief: as §1

SPIC = target: T2, SPIC (Homo sapiens, UniProt Q8N5J4 1-248); conditions: protein: recombinant; tags: N-terminal GST; dsDNA, one strand shown
T2 sequence: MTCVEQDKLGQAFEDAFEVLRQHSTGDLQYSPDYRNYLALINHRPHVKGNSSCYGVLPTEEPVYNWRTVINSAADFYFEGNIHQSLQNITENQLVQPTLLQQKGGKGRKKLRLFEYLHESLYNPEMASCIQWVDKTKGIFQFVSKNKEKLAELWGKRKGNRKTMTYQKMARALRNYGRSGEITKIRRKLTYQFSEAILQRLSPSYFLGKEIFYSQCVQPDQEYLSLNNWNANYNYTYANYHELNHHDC
Method in brief: as §1

ELF4 = ELF4 (Homo sapiens, UniProt Q99607 1-663); conditions: protein: recombinant; tags: N-terminal GST; dsDNA, one strand shown
ELF4, sequence (Q99607 whole entry): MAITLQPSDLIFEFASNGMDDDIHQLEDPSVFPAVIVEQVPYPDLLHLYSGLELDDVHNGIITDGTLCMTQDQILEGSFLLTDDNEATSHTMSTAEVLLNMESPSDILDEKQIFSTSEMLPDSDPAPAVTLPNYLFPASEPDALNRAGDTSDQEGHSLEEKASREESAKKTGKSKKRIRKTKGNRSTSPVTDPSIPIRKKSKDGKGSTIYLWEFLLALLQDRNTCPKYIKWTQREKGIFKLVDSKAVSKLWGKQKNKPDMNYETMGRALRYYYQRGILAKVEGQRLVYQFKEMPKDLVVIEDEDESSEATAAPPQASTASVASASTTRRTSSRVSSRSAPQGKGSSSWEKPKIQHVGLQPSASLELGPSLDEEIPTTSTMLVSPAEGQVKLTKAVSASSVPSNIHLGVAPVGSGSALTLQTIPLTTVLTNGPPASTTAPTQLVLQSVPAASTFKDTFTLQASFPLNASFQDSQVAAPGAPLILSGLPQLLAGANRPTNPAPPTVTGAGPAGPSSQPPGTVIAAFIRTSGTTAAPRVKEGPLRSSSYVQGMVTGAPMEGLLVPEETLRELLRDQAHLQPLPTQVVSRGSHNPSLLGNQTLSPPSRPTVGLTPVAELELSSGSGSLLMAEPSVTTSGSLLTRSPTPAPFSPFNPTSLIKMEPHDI
Method in brief: as §1

ELK4 = target: T3, ELK4 (Homo sapiens, UniProt P28324-2 1-405); conditions: protein: recombinant; tags: N-terminal GST; dsDNA, one strand shown
T3 sequence: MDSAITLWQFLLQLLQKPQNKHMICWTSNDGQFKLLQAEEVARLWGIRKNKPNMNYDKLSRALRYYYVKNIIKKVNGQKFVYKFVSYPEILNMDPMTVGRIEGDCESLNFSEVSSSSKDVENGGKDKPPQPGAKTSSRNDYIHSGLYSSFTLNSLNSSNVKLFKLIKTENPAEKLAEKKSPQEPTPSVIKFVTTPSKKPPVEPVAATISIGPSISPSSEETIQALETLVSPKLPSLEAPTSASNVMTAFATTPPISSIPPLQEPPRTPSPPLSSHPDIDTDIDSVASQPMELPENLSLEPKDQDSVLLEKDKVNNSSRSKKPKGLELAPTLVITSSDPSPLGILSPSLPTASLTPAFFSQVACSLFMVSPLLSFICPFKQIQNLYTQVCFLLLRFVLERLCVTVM
Method in brief: as §1

ETV2 = target: T4, ETV2 (Homo sapiens, UniProt O00321 1-342); conditions: protein: recombinant; tags: N-terminal GST; dsDNA, one strand shown
T4 sequence: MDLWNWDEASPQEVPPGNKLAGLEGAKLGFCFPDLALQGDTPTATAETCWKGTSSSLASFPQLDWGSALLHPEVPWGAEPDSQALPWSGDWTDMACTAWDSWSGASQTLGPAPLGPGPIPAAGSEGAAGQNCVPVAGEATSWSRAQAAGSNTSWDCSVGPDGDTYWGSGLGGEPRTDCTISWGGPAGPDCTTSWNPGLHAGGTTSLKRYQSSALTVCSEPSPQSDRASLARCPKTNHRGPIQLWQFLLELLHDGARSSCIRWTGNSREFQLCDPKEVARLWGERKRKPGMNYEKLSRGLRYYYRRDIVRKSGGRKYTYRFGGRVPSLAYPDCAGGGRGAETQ
Method in brief: as §1

ELF3 = target: T5, ELF3 (Homo sapiens, UniProt P78545 1-371); conditions: protein: recombinant; tags: N-terminal GST; dsDNA, one strand shown
T5 sequence: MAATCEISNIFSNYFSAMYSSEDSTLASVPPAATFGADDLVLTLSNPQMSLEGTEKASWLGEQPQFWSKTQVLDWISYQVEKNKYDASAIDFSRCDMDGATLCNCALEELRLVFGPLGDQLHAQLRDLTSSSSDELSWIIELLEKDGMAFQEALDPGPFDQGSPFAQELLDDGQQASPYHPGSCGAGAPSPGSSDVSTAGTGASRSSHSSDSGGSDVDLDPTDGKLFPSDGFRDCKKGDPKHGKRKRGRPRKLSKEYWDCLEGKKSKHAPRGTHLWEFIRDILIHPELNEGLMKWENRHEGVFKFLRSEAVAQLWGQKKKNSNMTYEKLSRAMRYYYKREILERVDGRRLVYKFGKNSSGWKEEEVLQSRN
Method in brief: as §1

CRX = CRX (Homo sapiens, UniProt O43186 1-299); conditions: protein: recombinant; tags: N-terminal GST; dsDNA, one strand shown
CRX, sequence (O43186 whole entry): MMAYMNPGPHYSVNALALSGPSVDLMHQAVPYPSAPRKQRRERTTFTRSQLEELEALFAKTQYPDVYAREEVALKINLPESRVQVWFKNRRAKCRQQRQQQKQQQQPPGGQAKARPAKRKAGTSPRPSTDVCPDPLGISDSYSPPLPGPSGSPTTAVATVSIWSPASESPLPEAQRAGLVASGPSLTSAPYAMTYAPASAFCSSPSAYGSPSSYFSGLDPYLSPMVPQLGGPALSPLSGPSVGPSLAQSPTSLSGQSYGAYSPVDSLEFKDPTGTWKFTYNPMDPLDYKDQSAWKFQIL
Method in brief: as §1

ETV1 = ETV1 (Homo sapiens, UniProt P50549 1-477); conditions: protein: recombinant; tags: N-terminal GST; dsDNA, one strand shown
ETV1, sequence (P50549 whole entry): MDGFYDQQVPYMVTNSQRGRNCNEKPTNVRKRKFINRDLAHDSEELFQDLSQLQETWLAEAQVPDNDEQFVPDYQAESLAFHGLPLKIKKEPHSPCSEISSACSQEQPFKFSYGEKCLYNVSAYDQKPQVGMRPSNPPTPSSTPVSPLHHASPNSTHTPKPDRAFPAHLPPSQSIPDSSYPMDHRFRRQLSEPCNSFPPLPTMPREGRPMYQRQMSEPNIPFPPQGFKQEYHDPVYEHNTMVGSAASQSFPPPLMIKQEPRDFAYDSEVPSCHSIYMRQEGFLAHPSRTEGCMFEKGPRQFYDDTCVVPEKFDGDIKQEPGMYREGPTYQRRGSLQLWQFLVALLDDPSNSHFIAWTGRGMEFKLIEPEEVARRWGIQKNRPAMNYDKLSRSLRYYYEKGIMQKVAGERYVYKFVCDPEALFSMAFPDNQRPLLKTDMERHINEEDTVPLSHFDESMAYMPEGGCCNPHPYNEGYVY
Method in brief: as §1

ERF = target: T6, ERF (Homo sapiens, UniProt P50548 1-548); conditions: protein: recombinant; tags: N-terminal GST; dsDNA, one strand shown
T6 sequence: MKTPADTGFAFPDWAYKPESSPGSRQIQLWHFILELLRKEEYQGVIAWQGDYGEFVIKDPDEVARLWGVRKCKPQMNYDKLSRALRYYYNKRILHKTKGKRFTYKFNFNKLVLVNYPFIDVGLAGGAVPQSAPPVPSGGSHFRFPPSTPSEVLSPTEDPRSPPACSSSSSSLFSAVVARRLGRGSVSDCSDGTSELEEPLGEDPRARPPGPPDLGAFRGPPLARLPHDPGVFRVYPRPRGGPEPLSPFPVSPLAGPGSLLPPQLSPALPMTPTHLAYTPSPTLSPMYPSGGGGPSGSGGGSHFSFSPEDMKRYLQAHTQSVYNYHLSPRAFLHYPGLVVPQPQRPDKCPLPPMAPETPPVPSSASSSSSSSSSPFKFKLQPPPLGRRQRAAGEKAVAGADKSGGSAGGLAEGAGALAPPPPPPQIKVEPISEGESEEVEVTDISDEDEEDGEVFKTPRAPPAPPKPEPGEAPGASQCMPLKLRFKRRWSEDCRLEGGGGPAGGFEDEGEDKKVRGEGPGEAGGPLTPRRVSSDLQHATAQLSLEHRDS
Method in brief: as §1

ETV3L = target: T7, ETV3L (Homo sapiens, UniProt Q6ZN32 1-361); conditions: protein: recombinant; tags: N-terminal GST; dsDNA, one strand shown
T7 sequence: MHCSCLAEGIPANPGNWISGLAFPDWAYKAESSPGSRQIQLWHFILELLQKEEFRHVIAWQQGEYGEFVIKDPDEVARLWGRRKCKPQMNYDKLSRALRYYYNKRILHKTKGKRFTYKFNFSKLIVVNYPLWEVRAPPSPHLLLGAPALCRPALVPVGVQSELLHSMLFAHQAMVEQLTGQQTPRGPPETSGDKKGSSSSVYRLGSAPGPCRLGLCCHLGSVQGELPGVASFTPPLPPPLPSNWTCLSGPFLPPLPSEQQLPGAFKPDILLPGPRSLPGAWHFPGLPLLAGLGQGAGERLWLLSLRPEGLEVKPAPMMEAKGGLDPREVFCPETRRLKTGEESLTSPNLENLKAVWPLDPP
Method in brief: as §1

ETS2 = target: T8, ETS2 (Homo sapiens, UniProt P15036 1-469); conditions: protein: recombinant; tags: N-terminal GST; dsDNA, one strand shown
T8 sequence: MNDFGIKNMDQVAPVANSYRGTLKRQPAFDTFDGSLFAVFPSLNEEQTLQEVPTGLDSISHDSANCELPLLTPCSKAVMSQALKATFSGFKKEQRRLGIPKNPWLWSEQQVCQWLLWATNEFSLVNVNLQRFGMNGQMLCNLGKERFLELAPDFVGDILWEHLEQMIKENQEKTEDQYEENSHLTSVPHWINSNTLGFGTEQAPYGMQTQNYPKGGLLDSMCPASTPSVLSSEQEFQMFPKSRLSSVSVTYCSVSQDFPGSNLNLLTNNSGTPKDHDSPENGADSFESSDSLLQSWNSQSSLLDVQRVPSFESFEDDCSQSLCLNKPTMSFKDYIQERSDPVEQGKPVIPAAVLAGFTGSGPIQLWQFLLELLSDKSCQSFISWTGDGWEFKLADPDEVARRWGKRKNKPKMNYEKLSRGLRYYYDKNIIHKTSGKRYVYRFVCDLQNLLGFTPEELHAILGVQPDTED
Method in brief: as §1

SPDEF = target: T9, SPDEF (Homo sapiens, UniProt O95238 1-335); conditions: protein: recombinant; tags: N-terminal GST; dsDNA, one strand shown
T9 sequence: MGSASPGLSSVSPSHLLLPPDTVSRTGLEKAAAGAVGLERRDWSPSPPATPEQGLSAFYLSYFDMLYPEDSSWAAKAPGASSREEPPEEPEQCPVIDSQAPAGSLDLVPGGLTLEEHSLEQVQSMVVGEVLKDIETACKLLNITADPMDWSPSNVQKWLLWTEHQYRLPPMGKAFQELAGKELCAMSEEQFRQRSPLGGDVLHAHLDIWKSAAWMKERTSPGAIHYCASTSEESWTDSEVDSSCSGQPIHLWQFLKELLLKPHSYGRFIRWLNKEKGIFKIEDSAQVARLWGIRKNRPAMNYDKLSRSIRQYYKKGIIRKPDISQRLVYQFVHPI
Method in brief: as §1

ETV7 = target: T10, ETV7 (Homo sapiens, UniProt Q9Y603 1-341); conditions: protein: recombinant; tags: N-terminal GST; dsDNA, one strand shown
T10 sequence: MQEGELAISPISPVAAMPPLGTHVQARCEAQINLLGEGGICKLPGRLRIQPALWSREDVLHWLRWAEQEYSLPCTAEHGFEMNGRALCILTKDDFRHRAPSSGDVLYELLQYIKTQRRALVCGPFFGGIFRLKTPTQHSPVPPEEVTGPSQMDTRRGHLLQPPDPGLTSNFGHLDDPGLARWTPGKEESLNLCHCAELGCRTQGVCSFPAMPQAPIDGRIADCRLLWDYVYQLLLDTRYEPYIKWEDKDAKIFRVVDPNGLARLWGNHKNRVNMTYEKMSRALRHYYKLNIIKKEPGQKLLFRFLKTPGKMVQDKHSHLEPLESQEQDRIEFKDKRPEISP
Method in brief: as §1

ETV3 = target: T11, ETV3 (Homo sapiens, UniProt P41162-2 1-143); conditions: protein: recombinant; tags: N-terminal GST; dsDNA, one strand shown
T11 sequence: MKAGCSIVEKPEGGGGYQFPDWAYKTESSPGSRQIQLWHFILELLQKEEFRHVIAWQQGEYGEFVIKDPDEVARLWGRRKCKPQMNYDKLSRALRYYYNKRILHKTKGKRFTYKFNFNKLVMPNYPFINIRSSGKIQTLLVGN
Method in brief: as §1

ETV6 = ETV6 (Homo sapiens, UniProt P41212 1-452); conditions: protein: recombinant; tags: N-terminal GST; dsDNA, one strand shown
ETV6, sequence (P41212 whole entry): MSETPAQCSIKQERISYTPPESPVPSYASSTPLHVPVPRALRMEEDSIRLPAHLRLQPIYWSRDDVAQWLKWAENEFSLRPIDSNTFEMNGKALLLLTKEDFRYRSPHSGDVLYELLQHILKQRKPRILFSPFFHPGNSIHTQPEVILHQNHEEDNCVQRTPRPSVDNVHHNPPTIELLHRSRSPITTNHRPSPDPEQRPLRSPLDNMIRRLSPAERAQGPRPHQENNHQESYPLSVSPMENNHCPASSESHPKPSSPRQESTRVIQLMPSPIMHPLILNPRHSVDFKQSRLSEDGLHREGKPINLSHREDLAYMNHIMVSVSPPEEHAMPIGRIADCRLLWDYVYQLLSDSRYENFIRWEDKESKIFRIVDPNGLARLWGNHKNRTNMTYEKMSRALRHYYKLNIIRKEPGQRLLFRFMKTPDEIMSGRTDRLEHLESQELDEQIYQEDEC
Method in brief: as §1

Sequence: CTGAGC
- binding signal (FEV): 1.21 fold enrichment (6-mer frequency, TF over GST control)
- binding signal (ETV5): 1.12 fold enrichment (6-mer frequency, TF over GST control)
- binding signal (HSF1): 1.09 fold enrichment (6-mer frequency, TF over GST control)
- binding signal (SPIC): 1.08 fold enrichment (6-mer frequency, TF over GST control)
- binding signal (ELF4): 1.19 fold enrichment (6-mer frequency, TF over GST control)
- binding signal (ELK4): 1.14 fold enrichment (6-mer frequency, TF over GST control)
- binding signal (ETV2): 1.37 fold enrichment (6-mer frequency, TF over GST control)
- binding signal (ELF3): 1.16 fold enrichment (6-mer frequency, TF over GST control)
- binding signal (CRX): 1.3 fold enrichment (6-mer frequency, TF over GST control)
- binding signal (ETV1): 1.15 fold enrichment (6-mer frequency, TF over GST control)
- binding signal (ERF): 1.06 fold enrichment (6-mer frequency, TF over GST control)
- binding signal (ETV3L): 1.14 fold enrichment (6-mer frequency, TF over GST control)
- binding signal (ETS2): 1.15 fold enrichment (6-mer frequency, TF over GST control)
- binding signal (SPDEF): 1.16 fold enrichment (6-mer frequency, TF over GST control)
- binding signal (ETV7): 1.16 fold enrichment (6-mer frequency, TF over GST control)
- binding signal (ETV3): 1.01 fold enrichment (6-mer frequency, TF over GST control)
- binding signal (ETV6): 1.16 fold enrichment (6-mer frequency, TF over GST control)
